The first assay deals with IREB2. Kind of assay: pooled miR-30 sensor sort-seq; sequence = guide strand. As to conditions: shRNA.
The sequence TGTCACAGCAACTCTATCCTGA registered a sensor-assay potency score (higher = more potent) of 0.64.

With TATTGTAGTTCGATCAACTATA, the sensor-assay potency score (higher = more potent) was -0.8.

The sequence TAAAGTAAGAGAAACTGGCAGA gave a sensor-assay potency score (higher = more potent) of -0.195.

Take TCAACTGTAAGATCTGTCGGAC: the sensor-assay potency score (higher = more potent) is 0.203.

As for TAAAATTCCACAGGTAACCAAA, the sensor-assay potency score (higher = more potent) is -1.05.

A further assay addresses IRF2. The description is as above. The settings on record: shRNA.
With TTTCCTTTCTTAGAAGGCCGTT, the sensor-assay potency score (higher = more potent) is -0.36.

Sequence TCTTGATTCTCAATGTTGCTGT came in with a sensor-assay potency score (higher = more potent) of 0.147.

TATCAGTCGTTTCGCTTTCTGC had a sensor-assay potency score (higher = more potent) of -0.797.

The sequence TTTCTGCATAGGAAGACACGGG yielded a sensor-assay potency score (higher = more potent) of -0.335.

TTTGCCTTCAATATTCCTCTTC had a sensor-assay potency score (higher = more potent) of 0.432.

Sequence AATCTCTTGATTCTCAATGTTG showed a sensor-assay potency score (higher = more potent) of -1.2.

Consider TTGCTCTCCTCTTTGATGGTGA, for which the sensor-assay potency score (higher = more potent) was -0.593.

As for TTCAATATTCCTCTTCCGCCAG, the sensor-assay potency score (higher = more potent) is -0.844.

For the sequence TTCTGCATAGGAAGACACGGGG, the sensor-assay potency score (higher = more potent) is -0.312.

TACAACTTGGCAAATGTCTGGC showed a sensor-assay potency score (higher = more potent) of 0.449.

TTTCTTTATGCTTTTATCCTTG gave a sensor-assay potency score (higher = more potent) of -0.739.

The target in a further assay is IRX2. Described as above. As to conditions: shRNA.
TGTCCTTGCACTCCGAGCCCGA gave a sensor-assay potency score (higher = more potent) of -0.973.

The sequence TTGTCGGGACTCTCGTCCTTGC registered a sensor-assay potency score (higher = more potent) of -0.88.

TTCTTGGGCTCGTAGCCGCCGC displayed a sensor-assay potency score (higher = more potent) of -1.6.

TAGTTTGTGTAGTTGCCGTAGA yielded a sensor-assay potency score (higher = more potent) of 0.0957.

In turn, TTGTCCTTGCACTCCGAGCCCG showed a sensor-assay potency score (higher = more potent) of -1.01.

Sequence TACTTGTCCTTGCACTCCGAGC had a sensor-assay potency score (higher = more potent) of -1.54.

ATCTTCGCTTTTGTTTCTCGGG had a sensor-assay potency score (higher = more potent) of -1.09.

For the sequence TCTTCGCTTTTGTTTCTCGGGG, the sensor-assay potency score (higher = more potent) was -0.791.

For the sequence TTCGCTTTTGTTTCTCGGGGCC, the sensor-assay potency score (higher = more potent) is -0.0873.

As to TCTTTCTTGGGCTCGTAGCCGC, the sensor-assay potency score (higher = more potent) is -1.

ATGGCTAGCATGATCTTCTCGC showed a sensor-assay potency score (higher = more potent) of -0.31.

In turn, TCCTCGTCCTCATCTTCGCTTT registered a sensor-assay potency score (higher = more potent) of -1.22.

The target of the next assay is ISLR2. Described as above. The settings on record: shRNA.
As to TTTGTAAGCGCAGTCCGCGAAC, the sensor-assay potency score (higher = more potent) is -1.25.

For the sequence TTGTCAGGGACTACACGCCGGG, the sensor-assay potency score (higher = more potent) is -0.648.

For TAGCGCACCGAGTGCGTCCCGG, the sensor-assay potency score (higher = more potent) is -1.05.

On to TTGCGCAGGTCGCTCCACGGAA, for which the sensor-assay potency score (higher = more potent) is -1.26.

In the case of TTTCCAAAGTCTTCGCTCGTTT, the sensor-assay potency score (higher = more potent) is -0.577.

The sequence TTGAAAACAACGAAAACAGGAA gave a sensor-assay potency score (higher = more potent) of -0.395.

The sequence TGAGCGTACTTGTCCACGCAGG came in with a sensor-assay potency score (higher = more potent) of -1.13.

The sequence TTGAGCTCTGCGCTCTGGTTGA returned a sensor-assay potency score (higher = more potent) of -0.693.

On to TTTGGAACTAAAAACTAGGGGT, for which the sensor-assay potency score (higher = more potent) was 0.382.

As for TTGACGCCTTCCTCTACGCGGG, the sensor-assay potency score (higher = more potent) was -1.19.

The record behind these values is the OligoGym collection.
Also: reference of the scale not given here.
